Records with an inconclusive call do not appear. Active and inactive are the calls of the source. The calls were made as follows, unless noted: active = hit-call score of the fitted dose curve at least 0.9, where 1 is the maximum; inactive = score below 0.9.
Columns and labels:
[1] = CCTE_Shafer_MEA_dev_burst_rate: CCTE's Neural Network Formation Assay for Burst Rate, Shafer Lab (AID 2284042);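 as to AC50: potency for loss of burst rate below DMSO control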
Method in brief: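 Rat primary cortical cultures on PEI/laminin MEA; compound from plating, re-dosed at DIV 5, 9 media change. Single-electrode bursts/recording length, well mean of active electrodes; AUC over DIV 5–12 recordings; loss-of-signal vs DMSO.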

[2] = CCTE_Shafer_MEA_dev_bursting_electrodes_number: CCTE's Neural Network Formation Assay for Number of Bursting Electrodes, Shafer Lab (AID 2284043; active = hit-call score of the fitted dose curve at least 0.9, where 1 is the maximum;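 as to AC50: potency is for loss of bursting electrodes relative to DMSO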)
Method in brief: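 Primary rat cortical neurons plated on 16-electrode MEA wells, exposed from day 0 with compound renewed at DIV 5 and 9. Electrodes bursting ≥1 burst per 2 min counted on days 5, 7, 9 and 12; trapezoidal AUC across days, fitted for loss versus DMSO.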

[3] = CCTE_Shafer_MEA_dev_per_burst_interspike_interval: CCTE's Neural Network Formation Assay for Burst Interspike Interval, Shafer Lab (AID 2284044);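 also: mean spike spacing inside bursts as AUC over recordings on days 5 7 9 12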
Method in brief: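 Spontaneous activity of maturing rat cortical networks is recorded on DIV 5, 7, 9 and 12 under chronic compound exposure beginning at plating. Endpoint: burst interspike interval well-mean, collapsed into trapezoidal AUC and fitted in the negative direction relative to DMSO.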

[4] = CCTE_Shafer_MEA_dev_burst_duration_mean: CCTE's Neural Network Formation Assay for Mean Burst Duration, Shafer Lab (AID 2284045)
Method in brief: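 Primary rat cortical neurons on 48-well 16-electrode MEA plates, exposed from day 0 with renewal at DIV 5 and 9; spontaneous activity recorded on days 5, 7, 9, 12. Well-mean burst duration across bursting electrodes, collapsed as trapezoidal AUC; DMSO baseline.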

[5] = CCTE_Shafer_MEA_dev_interburst_interval_mean: CCTE's Neural Network Formation Assay for Mean Interburst Interval, Shafer Lab (AID 2284046);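 also: well-mean interburst interval of bursting electrodes as AUC over four recording days; curve fitted for decrease in interburst interval relative to DMSO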
Method in brief: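 Rat cortical neurons, 1.5 x 10^5 cells/well, 48-well MEA; compound from day 0 through DIV 12, media and treatment renewed DIV 5/9. Recordings DIV 5, 7, 9, 12; well-mean interburst interval → trapezoidal AUC, loss direction vs DMSO.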

[6] = CCTE_Shafer_MEA_dev_network_spike_number: CCTE's Neural Network Formation Assay for Number of Network Spikes, Shafer Lab (AID 2284048);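 as to AC50: fit as a loss of signal meaning fewer network spikes than DMSO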
Method in brief: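 Primary rat cortical neurons on PEI/laminin 48-well MEA plates, dosed from plating day 0 for 12 days, renewed at DIV 5 and 9. Network spike counts recorded DIV 5, 7, 9, 12, collapsed as trapezoidal AUC; DMSO baseline.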

[7] = CCTE_Shafer_MEA_dev_network_spike_peak: CCTE's Neural Network Formation Assay for Mean Number of Electrodes in Network Spike, Shafer Lab (AID 2284049);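 as to AC50: fitted for loss of signal meaning fewer electrodes in network spikes than DMSO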
Method in brief: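 Network-spike peak electrode count from recordings on days 5, 7, 9 and 12 was combined as trapezoidal area under the curve. Rat cortical cultures were treated continuously from plating, with compound renewed at each feed (DIV 5, 9); fits versus DMSO.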

[8] = test system: DIO2 (gene 1734); assay: CCTE_GLTED_hDIO2: CCTE's human Deiodinase 2 (DIO2) Inhibition Assay, Great Lakes Toxicology and Ecology Division (GLTED) Lab (AID 2284050; active = hit-call score of the fitted dose curve at least 0.9, where 1 is the maximum)
Method in brief: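 In this cell-free test, chemicals are exposed to human deiodinase type 2 for 3 hours. Released iodide is determined spectrophotometrically via the Sandell-Kolthoff method, and signal loss relative to DMSO is fitted.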

[9] = CCTE_Shafer_MEA_dev_spike_duration_mean: CCTE's Neural Network Formation Assay for Mean Spike Duration, Shafer Lab (AID 2284051);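 also: mean network spike duration pooled as area under curve over DIV 5 to 12 recordings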;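 as to AC50: potency for a decrease in mean network spike duration versus DMSO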
Method in brief: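 Rat cortical primary cultures, 48-well MEA (16 electrodes/well); compound from plating, renewed DIV 5, 9. Network spike duration (AxIS adaptive detector) recorded DIV 5/7/9/12, combined as trapezoidal AUC; loss direction vs DMSO.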

[10] = CCTE_Shafer_MEA_dev_network_spike_duration_std: CCTE's Neural Network Formation Assay for Standard Deviation of Network Spike Duration, Shafer Lab (AID 2284052);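 also: area under curve of spike duration SD across recording days 5 to 12; hits are decreases in network spike duration SD versus DMSO vehicle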
Method in brief: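 Rat cortical cultures, 1.5 x 10^5 cells/well, exposed continuously from plating to DIV 12 with media/compound renewal at DIV 5, 9. Spontaneous activity recorded DIV 5/7/9/12, AxIS adaptive spike detector; AUC across days; negative direction vs DMSO.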

[11] = CCTE_Shafer_MEA_dev_per_network_spike_spike_number_mean: CCTE's Neural Network Formation Assay for Mean Number of Spikes in a Network Spike, Shafer Lab (AID 2284053);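 as to AC50: fitted as decrease in spikes per network spike relative to DMSO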
Method in brief: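 Rat cortical primary cultures on 48-well MEA; compound from day 0, re-dosed with full media change DIV 5, 9. Recorded DIV 5, 7, 9, 12; spikes in 0.05 s window at network-spike peak ÷ total network spikes; AUC; loss vs DMSO.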

[12] = test system: DIO3 (gene 1735); assay: CCTE_GLTED_hDIO3: CCTE's human Deiodinase 3 (DIO3) Inhibition Assay, Great Lakes Toxicology and Ecology Division (GLTED) Lab (AID 2284055; active = hit-call score of the fitted dose curve at least 0.9, where 1 is the maximum;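 as to AC50: potency is for inhibition seen as loss of released iodide signal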)
Method in brief: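 Enzyme activity is tracked as iodide release from substrate by recombinant human DIO3 over 3 h with chemical present. A second Sandell-Kolthoff step converts iodide to an absorbance signal, fitted relative to DMSO.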

[13] = CCTE_Shafer_MEA_dev_LDH: CCTE's Lactate Dehydrogenase Assay for Cytotoxicity in the Neural Network Formation Assay, Shafer Lab (AID 2284068; active = hit-call score of the fitted dose curve at least 0.9, where 1 is the maximum;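 also: exposure for twelve days from plating with re-dosing on DIV 5 and 9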)
Method in brief: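 Rat cortical primary neurons, MEA culture; dosing day 0–12, full medium plus compound exchange DIV 5, 9. Read-out: LDH enzyme activity, spectrophotometric. DMSO = negative control/baseline; signal loss → cytotoxicity.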

[14] = CCTE_Shafer_MEA_acute_AB: CCTE's Alamar Blue Assay for Cytotoxicity in the Neural Acute Assay, Shafer Lab (AID 2284069; active = hit-call score of the fitted dose curve at least 0.9, where 1 is the maximum;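 also: active compounds lower the viability signal compared with DMSO wells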)
Method in brief: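 Read-out: resazurin fluorescence (ex 544, em 590 nm) after CTB reagent at 1:6 dilution in fresh media. Cells: primary rat cortical neuron networks, DIV 13 or 15, chemically exposed on MEA plates; DMSO as negative control/baseline.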

[15] = CCTE_Shafer_MEA_dev_AB: CCTE's Alamar Blue Assay for Cytotoxicity in the Neural Network Formation Assay, Shafer Lab (AID 2284083; active = hit-call score of the fitted dose curve at least 0.9, where 1 is the maximum;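 also: resazurin reduction fluorescence as viability of cultured neurons; twelve days of exposure from plating with re-dosing on DIV 5 and 9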)
Method in brief: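 Rat cortical primary cultures, 1.5 x 10^5 cells/well on MEA; continuous compound exposure over 12 days of network development, re-dosed with full medium change DIV 5 and 9. Alamar Blue fluorescence; loss of signal = cytotoxicity vs DMSO baseline.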

[16] = CCTE_Shafer_MEA_dev_mutual_information_norm: CCTE's Neural Network Formation Assay for Mutual Information Normalization, Shafer Lab (AID 2284091);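 as to AC50: mutual information between electrodes summarised as area under curve across four recording days; potency is for a decrease in mutual information relative to DMSO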
Method in brief: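 Primary rat cortical neurons on PEI-coated 48-well MEA plates, 1.5 x 10^5 cells/well, exposed from day 0 through day 12 with re-dosing at DIV 5 and 9. Mutual information between electrodes recorded days 5, 7, 9, 12; trapezoidal AUC, loss-of-signal fit versus DMSO.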

[17] = CCTE_Shafer_MEA_dev_correlation_coefficient_mean: CCTE's Neural Network Formation Assay for Mean Correlation Coefficient, Shafer Lab (AID 2284093);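 as to AC50: well mean pairwise spike train correlation integrated as AUC over recording days 5 to 12; potency fitted for loss of correlation relative to DMSO vehicle wells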
Method in brief: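 Rat cortical cultures, 1.5 x 10^5 cells/well, dosed from day 0 for 12 days. Spontaneous spikes recorded DIV 5/7/9/12; electrode-pair correlation coefficients averaged, AUC taken. Fit in loss direction vs DMSO.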

Measured: AC50

Cc1ccc(-c2c(Cl)nc(C#N)n2S(=O)(=O)N(C)C)cc1
active: [1] 15.2 µM | [2] 22.3 µM | [6] 30.2 µM | [7] 21.8 µM | [8] 81.8 µM | [9] 29.7 µM | [11] 14.4 µM | [13] 30.3 µM | [15] 50 µM | [16] 15.2 µM | [17] 27.9 µM
inactive: [3] | [4] | [5] | [10] | [12] | [14]

CCCC1COC(Cn2cncn2)(c2ccc(Cl)cc2Cl)O1 (centres undefined)
inactive: [14]

Fc1ccc(Oc2ccnc3cc(Cl)cc(Cl)c23)cc1
active: [8] 10.1 µM | [12] 0.965 µM
inactive: [14]

CS/C(C)=N/OC(=O)N(C)SN(C)C(=O)O/N=C(\C)SC
inactive: [14]

OC(c1ccc(Cl)cc1)(c1cncnc1)c1ccccc1Cl (centres undefined)
inactive: [14]

N#Cc1nn(-c2c(Cl)cc(C(F)(F)F)cc2Cl)c(N)c1S(=O)C(F)(F)F (centres undefined)
inactive: [1] | [2] | [3] | [4] | [5] | [6] | [7] | [9] | [10] | [11] | [14] | [15] | [16] | [17]
active: [8] 29.6 µM | [12] 1.13 µM | [13] 23.8 µM

COP(=S)(OC)Oc1nc(Cl)c(Cl)cc1Cl
inactive: [1] | [2] | [3] | [4] | [5] | [6] | [7] | [9] | [10] | [11] | [13] | [15] | [16] | [17]
